# PubChem BioAssay (Tox21)
# Several values for one entry are separate records, joined by “and”; a condition that tells them apart may be missing. Equal values may be shown once. Results filed as inconclusive are left out. A structure can be active in one record and inactive in another. Activity calls are given as the source filed them. The call rests on the fitted dose curve; in most records, active means well fitted inhibition curve with a large enough effect in the repeat runs; inconclusive means weak or mixed curves; inactive means no such curve, though single readings can be large or run the other way.
# Biological target: Cytochrome P450 2D6 (Homo sapiens) (UniProt P10635)
# Assay: Cytochrome P450 Family 2 Subfamily D Member 6 (CYP2D6) small molecule antagonists: luciferase reporter qHTS assay (AID 1671196); further: nearly all actives have a fitted effect of over 50% in size
# Settings: P450-Glo CYP2D6 enzyme assay, luciferin luminescence, 1 h; series mostly up to 115 µM
# Procedure, shortened: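 CYP2D6 enzyme–substrate mix was held with compound for 10 min at room temperature, then NADPH regeneration solution was added and the reaction ran 1 h at room temperature. Luciferin product was detected by luminescence after 20 min with detection reagent.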
# Potency means the concentration at half of the fitted maximal effect.
# Chain of Cytochrome P450 2D6 (Homo sapiens) (P10635 whole entry, looked up): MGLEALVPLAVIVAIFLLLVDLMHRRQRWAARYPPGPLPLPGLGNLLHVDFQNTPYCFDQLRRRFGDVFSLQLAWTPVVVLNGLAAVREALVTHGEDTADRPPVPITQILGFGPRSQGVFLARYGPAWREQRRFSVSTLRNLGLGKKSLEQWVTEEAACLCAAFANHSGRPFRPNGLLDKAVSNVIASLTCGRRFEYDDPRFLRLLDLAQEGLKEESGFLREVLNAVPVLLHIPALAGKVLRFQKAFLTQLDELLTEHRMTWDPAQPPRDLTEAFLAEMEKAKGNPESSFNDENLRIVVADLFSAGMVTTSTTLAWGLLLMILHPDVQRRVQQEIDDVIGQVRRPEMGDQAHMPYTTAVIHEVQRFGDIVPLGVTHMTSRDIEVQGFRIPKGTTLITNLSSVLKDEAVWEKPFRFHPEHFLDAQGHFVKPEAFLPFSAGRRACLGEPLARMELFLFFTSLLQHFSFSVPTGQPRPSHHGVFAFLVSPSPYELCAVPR
row,SMILES,Potency
1,C=C(C#N)C(=O)OCC,44.7 µM (active)
2,OCC#CCO,inactive
3,CN(C)c1cccc(O)c1,40.5 µM (active)
4,O=[N+]([O-])c1cc(N(CCO)CCO)ccc1NCCO,39.8 µM (active) and 31.7 µM (active)
5,CCC(=O)O,inactive
6,CCOC(=O)C1OC1c1ccccc1 (stereo not drawn),inactive
7,CCOC(=O)[C@H](CCc1ccccc1)N[C@@H](C)C(=O)N1Cc2ccccc2C[C@H]1C(=O)O,inactive
8,NC(=O)/N=N/C(N)=O,inactive
9,CCCCCCCCCC(=O)O,inactive
10,Nc1c(S(=O)(=O)O)cc(Br)c2c1C(=O)c1ccccc1C2=O,inactive
11,C/C=C(C)/C=C/C=C(C)C,inactive
12,O=S(=O)(Oc1ccc(Cl)cc1Cl)c1ccccc1,64.4 µM (active) and 63.3 µM (active)
13,COC(=O)c1ccccc1O,inactive
14,CCc1ccccc1O,35.4 µM (active) and inactive
15,COC(=O)Nc1nc2ccc(Sc3ccccc3)cc2[nH]1,inactive
16,CC#C[C@]1(O)CC[C@H]2[C@@H]3CCC4=CC(=O)CCC4=C3[C@@H](c3ccc(N(C)C)cc3)C[C@@]21C,63.3 µM (active) and 38.9 µM (active)
17,Nc1nc2ncc(CNc3ccc(C(=O)N[C@@H](CCC(=O)O)C(=O)O)cc3)nc2c(=O)[nH]1,inactive
18,Oc1c(Cl)cc(Cl)c(Cl)c1Cl,inactive

row,SMILES,Potency
1,c1ccc2[nH]cnc2c1,inactive
2,CCCCCCC(C)(C)S,inactive
3,CC1(C)O[C@@H]2C[C@H]3[C@@H]4C[C@H](F)C5=CC(=O)CC[C@]5(C)[C@H]4[C@@H](O)C[C@]3(C)[C@]2(C(=O)CO)O1,inactive
4,CC1=C(CC(=O)O)c2cc(F)ccc2/C1=C\c1ccc(S(C)=O)cc1 (stereo not drawn),35.6 µM (active) and 34.7 µM (active)
5,CC(C)n1c(/C=C/[C@@H](O)C[C@@H](O)CC(=O)O)c(-c2ccc(F)cc2)c2ccccc21,inactive
6,Cc1ccc(N)c(S(=O)(=O)O)c1,inactive
7,CC[Si](OC(C)=O)(OC(C)=O)OC(C)=O,35.6 µM (active)
8,CC1(C)CC(N=C=O)CC(C)(CN=C=O)C1 (stereo not drawn),25.5 µM (active) and 39.9 µM (active)
9,CCc1ccc(O)cc1,inactive
10,O=c1c(-c2ccc(O)cc2)coc2cc(O)ccc12,inactive
11,C=C(C)C(=O)OCCCCCC,inactive
12,CCCCC(CC)C(=O)OCCOCCOCCOC(=O)C(CC)CCCC (stereo not drawn),inactive
13,O=C(c1cc(O)c(O)c(O)c1)c1ccc(O)c(O)c1O,31.6 µM (active) and inactive
14,CCCCCCCCCCCCOCC1CO1 (stereo not drawn),inactive
15,Cc1cc(O)c2c(c1)C(=O)c1cc(O)cc(O)c1C2=O,inactive
16,CCOC(=O)/C=C\C(=O)OCC,inactive
17,CC(C)(C)C1CCC(O)CC1 (stereo not drawn),inactive

# Biological target: Cytochrome P450 2C19 (Homo sapiens) (UniProt P33261)
# Assay: Cytochrome P450 Family 2 Subfamily C Member 19 (CYP2C19) small molecule antagonists: luciferase reporter qHTS assay (AID 1671197); further: nearly all actives have a fitted effect of over 65% in size
# Settings: P450-Glo CYP2C19 enzyme, luciferin luminescence, 1 h; series mostly up to 115 µM
# Procedure, shortened: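 Quantitative high-throughput screen of the Tox21 library using CYP2C19 with proluciferin substrate. Reaction: NADPH regeneration, 37C, 1 h, after 10 min compound preincubation at room temperature. Readout: luminescence.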
# Chain of Cytochrome P450 2C19 (Homo sapiens) (P33261 whole entry, looked up): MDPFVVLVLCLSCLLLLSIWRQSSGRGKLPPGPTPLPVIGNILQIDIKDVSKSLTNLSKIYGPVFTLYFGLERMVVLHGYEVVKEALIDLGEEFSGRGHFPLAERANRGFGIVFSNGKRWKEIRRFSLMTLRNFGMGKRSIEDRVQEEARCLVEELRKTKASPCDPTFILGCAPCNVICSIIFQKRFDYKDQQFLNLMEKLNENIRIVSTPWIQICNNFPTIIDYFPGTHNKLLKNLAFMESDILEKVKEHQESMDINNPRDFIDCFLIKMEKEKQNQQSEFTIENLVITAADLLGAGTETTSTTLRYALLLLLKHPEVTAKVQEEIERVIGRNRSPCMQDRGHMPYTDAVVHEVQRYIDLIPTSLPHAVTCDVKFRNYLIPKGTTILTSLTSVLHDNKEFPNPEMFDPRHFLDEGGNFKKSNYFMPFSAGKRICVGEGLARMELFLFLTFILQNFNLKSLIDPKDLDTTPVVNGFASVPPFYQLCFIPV
row,SMILES,Potency
1,C=C(C#N)C(=O)OCC,inactive and 56.4 µM (active)
2,OCC#CCO,57.2 µM (active) and inactive
3,CN(C)c1cccc(O)c1,2.56 µM (active) and 3.56 µM (active)
4,O=[N+]([O-])c1cc(N(CCO)CCO)ccc1NCCO,22.4 µM (active) and 39.9 µM (active)
5,CCCCOCCOCCOC(=O)CCCCC(=O)OCCOCCOCCCC,22.5 µM (active) and 22.4 µM (active)
6,CCC(=O)O,inactive
7,CC1Cc2ccccc2N1NC(=O)c1ccc(Cl)c(S(N)(=O)=O)c1 (stereo not drawn),inactive
8,CCOC(=O)C1OC1c1ccccc1 (stereo not drawn),36.3 µM (active)
9,CCCCCCCCCCC=CC1CC(=O)OC1=O (stereo not drawn),45 µM (active) and inactive
10,CCOC(=O)[C@H](CCc1ccccc1)N[C@@H](C)C(=O)N1Cc2ccccc2C[C@H]1C(=O)O,35.8 µM (active) and inactive
11,NC(=O)/N=N/C(N)=O,3.18 µM (active) and 5.64 µM (active)
12,CCCCCCCCCC(=O)O,inactive
13,Nc1c(S(=O)(=O)O)cc(Br)c2c1C(=O)c1ccccc1C2=O,inactive
14,C/C=C(C)/C=C/C=C(C)C,70.2 µM (active) and 79.6 µM (active)
15,O=S(=O)(Oc1ccc(Cl)cc1Cl)c1ccccc1,811 nM (active) and 894 nM (active)
16,COC(=O)c1ccccc1O,35.7 µM (active) and inactive
17,CCc1ccccc1O,17.7 µM (active) and inactive
18,COC(=O)Nc1nc2ccc(Sc3ccccc3)cc2[nH]1,25.2 µM (active) and inactive
19,CC#C[C@]1(O)CC[C@H]2[C@@H]3CCC4=CC(=O)CCC4=C3[C@@H](c3ccc(N(C)C)cc3)C[C@@]21C,20 µM (active)

row,SMILES,Potency
1,Nc1nc2ncc(CNc3ccc(C(=O)N[C@@H](CCC(=O)O)C(=O)O)cc3)nc2c(=O)[nH]1,56.4 µM (active) and inactive
2,Oc1c(Cl)cc(Cl)c(Cl)c1Cl,inactive
3,c1ccc2[nH]cnc2c1,inactive
4,CCCCCCC(C)(C)S,22.6 µM (active) and inactive
5,CC1(C)O[C@@H]2C[C@H]3[C@@H]4C[C@H](F)C5=CC(=O)CC[C@]5(C)[C@H]4[C@@H](O)C[C@]3(C)[C@]2(C(=O)CO)O1,inactive
6,CC1=C(CC(=O)O)c2cc(F)ccc2/C1=C\c1ccc(S(C)=O)cc1 (stereo not drawn),7.96 µM (active) and 8.71 µM (active)
7,CC(C)n1c(/C=C/[C@@H](O)C[C@@H](O)CC(=O)O)c(-c2ccc(F)cc2)c2ccccc21,inactive
8,Cc1ccc(N)c(S(=O)(=O)O)c1,71.9 µM (active) and inactive
9,CC[Si](OC(C)=O)(OC(C)=O)OC(C)=O,50.2 µM (active) and inactive
10,CC1(C)CC(N=C=O)CC(C)(CN=C=O)C1 (stereo not drawn),18.1 µM (active) and inactive
11,CCc1ccc(O)cc1,71.3 µM (active) and inactive
12,O=c1c(-c2ccc(O)cc2)coc2cc(O)ccc12,49.8 µM (active)
13,C=C(C)C(=O)OCCCCCC,inactive
14,CCCCC(CC)C(=O)OCCOCCOCCOC(=O)C(CC)CCCC (stereo not drawn),40.4 µM (active) and 17.8 µM (active)
15,O=C(c1cc(O)c(O)c(O)c1)c1ccc(O)c(O)c1O,15.9 µM (active) and 31.7 µM (active)
16,CCCCCCCCCCCCOCC1CO1 (stereo not drawn),60.4 µM (active)
17,Cc1cc(O)c2c(c1)C(=O)c1cc(O)cc(O)c1C2=O,inactive and 35.6 µM (active)
18,CCOC(=O)/C=C\C(=O)OCC,72.3 µM (active) and inactive
19,CC(C)(C)C1CCC(O)CC1 (stereo not drawn),32.2 µM (active) and inactive
